From PubChem BioAssay (Tox21)
Inconclusive results are not listed. Calls of active or inactive are those of the source. Unless noted, the call rests on the fitted dose curve; in most records, active means well fitted curve in the direction sought with a large enough effect in the repeat runs; inconclusive means weak or mixed curves; inactive means no such curve, though single readings can be large; an effect the other way counts as inactive or inconclusive.

Assays:
[1] = qHTS assay to identify small molecule agonists of the vitamin D receptor (VDR) signaling pathway - cell viability counter screen (AID 743224); further: on the % scale 0 is the no-effect control and ±100 the full control effect; nearly all actives have a fitted effect of over 50% in size
Method in brief: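 Viability is measured in the same wells as the VDR-bla reporter assay: after 16 h compound treatment and 2 h substrate loading, CellTiter-Glo is added and luminescence read 30 min later.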

[2] = qHTS assay to identify small molecule antagonists of the vitamin D receptor (VDR) signaling pathway - cell viability counter screen (AID 743225); further: on the % scale 0 is the no-effect control and ±100 the full control effect; nearly all actives have a fitted effect of over 50% in size
Method in brief: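 Cells (VDR-UAS-bla HEK 293T) are plated, rested 4 h at 37C, dosed with compound and 3 nM final 1-alpha,25-dihydroxy vitamin D3, and incubated 16 h. Viability is taken from CellTiter-Glo luminescence in the reporter wells.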

[3] = qHTS assay to identify small molecule agonists of the NFkB signaling pathway (AID 1159509; active means well fitted curve in the direction sought with a large enough effect in the signal ratio in the repeat runs, not every such curve was filed as active; the % refers to the signal ratio; further: on the % scale 0 is the no-effect control and ±100 the full control effect)
Method in brief: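 NFkB-bla ME-180 cells carry a beta-lactamase reporter under an NF-kB response element. They were plated overnight, then exposed to compounds for 5 h at 37 C. Read-out is LiveBLAzer FRET after 1.5 hr at room temperature (405 nm excitation; 460/530 nm emission).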

[4] = qHTS assay to identify small molecule agonists of the endoplasmic reticulum stress response signaling pathway (AID 1159516; active means well fitted activation curve with a large enough effect in the signal ratio in the repeat runs, not every such curve was filed as active; the % refers to the signal ratio; further: on the % scale 0 is the no-effect control and ±100 the full control effect)
Method in brief: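 Tox21 10K library screened in quantitative HTS format on ESRE-bla HeLa cells, a beta-lactamase reporter under ER stress response element control; 5 hr treatment, FRET read.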

[5] = qHTS assay to identify small molecule agonists of the endoplasmic reticulum stress response signaling pathway - cell viability counter screen (AID 1159517; calls by dose curve; further: on the % scale 0 is the no-effect control and ±100 the full control effect; nearly all actives have a fitted effect of over 50% in size)
Method in brief: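 CellTiter-Glo was added to wells already read for beta-lactamase FRET, and luminescence was recorded 30 min later. Cells: ESRE-bla HeLa, 1,500 per well, compound exposure 5 hr at 37 C.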

[6] = qHTS assay to identify small molecule antagonists of the retinoid-related orphan receptor gamma (ROR-gamma) signaling pathway - cell viability counter screen (AID 1159520); further: on the % scale 0 is the no-effect control and ±100 the full control effect; nearly all actives have a fitted effect of over 50% in size
Method in brief: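 Tet-on ROR gamma CHO cells (1,000/well) were plated 4 hr, given compounds in DMSO for 2 hr at 37 C, then induced with 1 uM final doxycycline for 16 hr. Viability was read as ATP by CellTiter-Glo luminescence after 30 min.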

[7] = biological target: Nuclear receptor ROR-gamma (Homo sapiens) (UniProt P51449); experiment: qHTS assay to identify small molecule antagonists of the retinoid-related orphan receptor gamma (ROR-gamma) signaling pathway (AID 1159521)
Method in brief: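 RORγ antagonism is scored from reduced reporter luminescence in Tet-on CHO cells. Induction used 1 uM final doxycycline hyclate for 16 h at 37 C, following a 2 h compound exposure.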

[8] = qHTS assay to identify small molecule agonists of the AP-1 signaling pathway - cell viability counter screen (AID 1159525; calls by dose curve; further: nearly all actives have a fitted effect of over 55% in size)
Method in brief: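 ME-180 AP-1-bla, 2500 cells/well, Opti-MEM + 0.5% dialyzed FBS; overnight 37 °C; cpd 15-pt titration, 5 h 37 °C; CellTiter-Glo 30 min RT; luminescence read; normalised to TOAB and DMSO controls.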

[9] = qHTS assay to identify small molecule agonists of the AP-1 signaling pathway (AID 1159526; calls by dose curve; further: on the % scale 0 is the no-effect control and ±100 the full control effect)
[10] = biological target: Retinoic acid receptor RXR-alpha (Homo sapiens) (UniProt P19793); experiment: qHTS assay to identify small molecule agonists of the RXR signaling pathway (AID 1159527; calls by dose curve; further: on the % scale 0 is the no-effect control and ±100 the full control effect; nearly all actives have a fitted effect of over 35% in size)
Sequence of Retinoic acid receptor RXR-alpha (Homo sapiens) (P19793 whole entry, looked up): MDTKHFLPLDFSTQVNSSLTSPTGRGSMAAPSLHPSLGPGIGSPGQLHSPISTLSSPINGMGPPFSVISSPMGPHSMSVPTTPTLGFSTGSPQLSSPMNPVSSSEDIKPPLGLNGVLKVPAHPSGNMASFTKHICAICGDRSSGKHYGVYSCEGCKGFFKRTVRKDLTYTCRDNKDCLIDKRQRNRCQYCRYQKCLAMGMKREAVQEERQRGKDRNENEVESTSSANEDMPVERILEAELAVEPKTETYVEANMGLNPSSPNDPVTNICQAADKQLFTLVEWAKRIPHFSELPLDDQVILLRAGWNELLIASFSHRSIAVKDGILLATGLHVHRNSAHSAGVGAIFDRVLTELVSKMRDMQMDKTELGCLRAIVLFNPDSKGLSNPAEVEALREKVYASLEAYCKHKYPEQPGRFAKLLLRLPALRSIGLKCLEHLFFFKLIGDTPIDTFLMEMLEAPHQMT
Method in brief: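 qHTS of the Tox21 10K library in GeneBLAzer RXR-alpha HEK 293T cells carrying a beta-lactamase reporter […]; 16 hr treatment, 9-cis retinoic acid as agonist control, FRET read-out.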

[11] = qHTS assay to identify small molecule agonists of the RXR signaling pathway - cell viability counter screen (AID 1159529)
Method in brief: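 Cell viability is measured by CellTiter-Glo luminescence, 30 min at room temperature, in wells already read for beta-lactamase. Engineered HEK 293T cells (RXR-alpha-UAS-bla) are dosed 16 hr at 37 C. Tetraoctyl ammonium bromide serves as positive control.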

[12] = qHTS assay to identify small molecule antagonists of the retinoid acid receptor (RAR) signaling pathway - cell viability counter screen (AID 1159551); further: on the % scale 0 is the no-effect control and ±100 the full control effect; nearly all actives have a fitted effect of over 35% in size
Method in brief: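 Cytotoxicity counter screen in C3RL4 cells: 6 h compound exposure with 1 uM retinol (final), viability from cellular ATP by luminescence.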

[13] = qHTS assay to identify small molecule antagonists of the retinoic acid receptor (RAR) signaling pathway (AID 1159552)
Method in brief: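 Quantitative HTS in C3RL4 RARE-luciferase reporter cells. Compounds were added with 1 uM (final) retinol; luminescence was read after 6 hr.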

[14] = qHTS assay to identify small molecule agonists of the retinoic acid receptor (RAR) signaling pathway (AID 1159553); conditions: C3RL4 RARE luciferase reporter, agonist, 6 h; activation: at 73.3 µM (top of the series); further: on the % scale 0 is the no-effect control and ±100 the full control effect
Method in brief: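 Agonist activity was scored in C3RL4 cells bearing a retinoic acid response element luciferase construct. Cells were treated with compounds for 6 hr at 37 C, and luciferase signal was measured as luminescence.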

[15] = qHTS assay to identify small molecule antagonists of the estrogen related receptor (ERR) signaling pathway from Tox21 library - cell viability counter screen (AID 1224834); further: on the % scale 0 is the no-effect control and ±100 the full control effect; nearly all actives have a fitted effect of over 30% in size
Method in brief: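 Cytotoxicity of test substances is gauged in the same ERR cells used for the antagonist screen, after 17.5 h of compound treatment at 37 C, by CellTiter-Fluor fluorescence measured after 30 min.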

[16] = qHTS assay to identify small molecule agonists of the constitutive androstane receptor (CAR) signaling pathway - cell viability counter screen (AID 1224836); further: on the % scale 0 is the no-effect control and ±100 the full control effect; nearly all actives have a fitted effect of over 45% in size
Method in brief: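 Counter screen multiplexed with the CAR reporter readout: HepG2 cells co-transfected with hCAR and the CYP2B6-2.2kb construct receive a 15-concentration compound series and 0.75 uM PK11195 (final), then CellTiter-Fluor fluorescence is read after 23 h.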

[17] = qHTS assay to identify small molecule antagonists of the constitutive androstane receptor (CAR) signaling pathway - cell viability counter screen (AID 1224837); further: on the % scale 0 is the no-effect control and ±100 the full control effect; nearly all actives have a fitted effect of over 45% in size
Method in brief: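 Multiplexed cytotoxicity read-out for the CAR antagonist screen: double-stable HepG2-CYP2B6-hCAR cells co-treated with 50 nM CITCO (final) and compound over 15 concentrations, incubated 23 hr, then assessed by CellTiter-Fluor fluorescence.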

[18] = biological target: Nuclear receptor subfamily 1 group I member 3 (Homo sapiens) (UniProt Q14994); experiment: qHTS assay to identify small molecule antagonists of the constitutive androstane receptor (CAR) signaling pathway (AID 1224838); further: on the % scale 0 is the no-effect control and ±100 the full control effect; nearly all actives have a fitted effect of over 40% in size
Sequence of Nuclear receptor subfamily 1 group I member 3 (Homo sapiens) (Q14994 whole entry, looked up): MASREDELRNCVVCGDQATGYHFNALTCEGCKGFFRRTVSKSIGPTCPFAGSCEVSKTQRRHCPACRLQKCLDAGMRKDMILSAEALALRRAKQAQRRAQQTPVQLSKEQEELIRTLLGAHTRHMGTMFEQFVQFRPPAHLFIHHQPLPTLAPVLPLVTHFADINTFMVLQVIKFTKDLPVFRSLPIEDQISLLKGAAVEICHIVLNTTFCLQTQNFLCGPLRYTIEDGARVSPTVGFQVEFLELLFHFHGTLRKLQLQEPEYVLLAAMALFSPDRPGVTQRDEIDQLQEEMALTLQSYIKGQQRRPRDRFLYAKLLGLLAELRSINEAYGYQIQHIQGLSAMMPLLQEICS
Method in brief: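 Compounds were titrated across 15 concentrations onto HepG2 cells double-stably expressing hCAR and a CYP2B6-2.2kb reporter, together with 50 nM CITCO (final). After 24 h at 37 C, luciferase activity was measured by luminescence.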

[19] = biological target: Luciferin 4-monooxygenase (Photinus pyralis) (UniProt P08659); experiment: qHTS assay to identify small molecule inhibitors of firefly luciferase (AID 1224835); further: on the % scale 0 is the no-effect control and ±100 the full control effect; nearly all actives have a fitted effect of over 25% in size
Sequence of Luciferin 4-monooxygenase (Photinus pyralis) (P08659 whole entry, looked up): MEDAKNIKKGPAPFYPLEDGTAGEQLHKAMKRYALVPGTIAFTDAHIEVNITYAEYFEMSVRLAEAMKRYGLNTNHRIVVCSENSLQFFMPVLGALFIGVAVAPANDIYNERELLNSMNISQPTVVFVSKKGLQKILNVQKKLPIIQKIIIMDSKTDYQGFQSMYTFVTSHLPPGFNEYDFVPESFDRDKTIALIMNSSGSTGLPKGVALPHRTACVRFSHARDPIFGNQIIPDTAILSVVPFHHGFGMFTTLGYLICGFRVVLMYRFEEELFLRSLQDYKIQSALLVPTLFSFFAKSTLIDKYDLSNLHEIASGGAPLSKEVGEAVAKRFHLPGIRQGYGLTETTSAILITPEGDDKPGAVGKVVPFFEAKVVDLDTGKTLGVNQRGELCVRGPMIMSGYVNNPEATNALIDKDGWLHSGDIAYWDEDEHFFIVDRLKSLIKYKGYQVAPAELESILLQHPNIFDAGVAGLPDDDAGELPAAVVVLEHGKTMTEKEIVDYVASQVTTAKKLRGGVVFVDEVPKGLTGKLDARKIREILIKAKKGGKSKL
Method in brief: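 Quantitative HTS format; KM concentrations of both substrates. Purified P. pyralis FLuc activity quantified from luminescence images.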

CCCCCCCCCOCC1CO1 (stereo unspecified)
inactive: outcome [1] | outcome [2] | outcome [3] | outcome [4] | outcome [5] | outcome [6] | outcome [7] | outcome [8] | outcome [9] | Potency [10] | outcome [11] | outcome [12] | Potency [13] | Potency [14] | Potency [15] | outcome [16] | Potency [17] | Potency [18]

CCOC(=O)CC#N
inactive: outcome [1] | outcome [2] | outcome [3] | outcome [4] | outcome [5] | outcome [6] | outcome [7] | outcome [8] | outcome [9] | Potency [10] | outcome [11] | outcome [12] | Potency [13] | Potency [14] | Potency [19] | outcome [16] | Potency [17]

CC(=O)OC(C)(C)Cc1ccccc1
inactive: outcome [1] | outcome [2] | outcome [3] | outcome [5] | outcome [6] | outcome [7] | outcome [8] | outcome [9] | Potency [10] | outcome [11] | outcome [12] | Potency [13] | Potency [14] | Potency [15] | Potency [19] | outcome [16]

CCS(=O)(=O)CCn1c([N+](=O)[O-])cnc1C
inactive: outcome [1] | outcome [2] | outcome [3] | outcome [4] | outcome [5] | outcome [6] | outcome [7] | outcome [8] | outcome [9] | Potency [10] | outcome [11] | outcome [12] | Potency [13] | Potency [15] | Potency [19] | outcome [16] | Potency [17] | Potency [18]

CCCCCC(=O)OCC
inactive: outcome [1] | outcome [2] | outcome [3] | outcome [4] | outcome [5] | outcome [6] | outcome [7] | outcome [9] | Potency [10] | outcome [12] | Potency [13] | Potency [15] | Potency [19] | outcome [16] | Potency [17]

Cc1ccccc1C(=O)N1CC/C(=N\OS(=O)(=O)O)c2ccc(Cl)cc21
inactive: outcome [1] | outcome [2] | outcome [3] | outcome [4] | outcome [5] | outcome [6] | outcome [7] | outcome [8] | outcome [9] | Potency [10] | outcome [12] | Potency [13] | Potency [15] | Potency [19] | outcome [16] | Potency [17]

Cc1ccc(S(=O)(=O)NC(=O)NC2CCCCCCC2)cc1
inactive: outcome [1] | outcome [2] | outcome [3] | outcome [5] | outcome [6] | outcome [7] | outcome [9] | Potency [10] | outcome [12] | Potency [13] | Potency [15] | Potency [19] | outcome [16] | Potency [17]

F[Si-2](F)(F)(F)(F)F
inactive: outcome [1] | outcome [2] | outcome [3] | outcome [4] | outcome [5] | outcome [6] | outcome [7] | outcome [9] | Potency [10] | outcome [11] | outcome [12] | Potency [13] | Potency [14] | Potency [19] | outcome [16] | Potency [17]

Nc1ccc(/C=C/c2ccc(N)cc2S(=O)(=O)O)c(S(=O)(=O)O)c1
inactive: activity change, negative = cytotoxicity [1] 8.54% [at 0.55 µM] | viability change, negative = cytotoxic [2] 9.91% [at 0.628 µM] | activation [3] 0.561% [at 0.628 µM] | activation [4] 0% [at 0.628 µM] | activity change, negative = cytotoxicity [5] 9.94% [at 0.628 µM] | activity, negative = cytotoxicity [6] -1.32% [at 0.349 µM] | activity change, negative = inhibition [7] 35.7% [at 0.35 µM] | viability change, negative = cytotoxic [8] 6.31% [at 0.29 µM] | activation [9] -7.74% [at 0.29 µM] | activation [10] 6.35% [at 0.29 µM] | activity change, negative = cytotoxicity [11] 1.24% [at 0.29 µM] | activity change, negative = cytotoxicity [12] 2.39% [at 0.349 µM] | activity, negative = inhibition [13] 3.51% [at 0.349 µM] | activation [14] -0.705% [at 0.756 µM] | viability change, negative = cytotoxic [15] 2.37% [at 0.349 µM] | viability change, negative = cytotoxic [16] 6.71% [at 0.349 µM] | activity change, negative = cytotoxicity [17] 10.1% [at 0.349 µM] | activity, negative = inhibition [18] -20.1% [at 0.349 µM]

C=CCCCCCCCCCCC
inactive: activity change, negative = cytotoxicity [1] -9.89% [at 5.95 µM] | viability change, negative = cytotoxic [2] 5.49% [at 6.95 µM] | activation [3] 0.0657% [at 6.95 µM] | activation [4] -5.43% [at 6.95 µM] | activity change, negative = cytotoxicity [5] -0.545% [at 6.95 µM] | activity, negative = cytotoxicity [6] 3.91% [at 8.39 µM] | activity change, negative = inhibition [7] -1.42% [at 8.39 µM] | viability change, negative = cytotoxic [8] 9.65% [at 6.97 µM] | activation [9] -2.43% [at 6.97 µM] | activation [10] 6.32% [at 6.98 µM] | activity change, negative = cytotoxicity [11] 0.762% [at 6.97 µM] | activity change, negative = cytotoxicity [12] 5.5% [at 8.39 µM] | activity, negative = inhibition [13] 18.9% [at 8.39 µM] | activation [14] 0.0107% [at 8.36 µM] | viability change, negative = cytotoxic [15] 0.22% [at 8.39 µM] | activity change, negative = inhibition [19] 6.44% [at 10.5 µM] | viability change, negative = cytotoxic [16] -0.862% [at 8.39 µM] | activity change, negative = cytotoxicity [17] 6.96% [at 8.39 µM]
